Screening results (PubChem BioAssay)
Shown are actives, neighbours in structure and some others; about 1.6% of the full set was active somewhere.
KCNQ2 pot: potentiators of rat KCNQ2 potassium channel | actives 0.54% (n = 310,000) | B-score at 10 µM | Potassium voltage-gated channel subfamily KQT member 2 (Rattus norvegicus), O88943 | CHO-K1 KCNQ2, FluxOR thallium flux fluorescence; active compounds read high | AID 2239, 2010;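 active means fluorescence ratio B-score at least 3 SD of library B-scores, with initial fluorescence B-score within 3 of them, cut at about 5.3 in these data; same plate scores as AID 2156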;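 further: B-score of peak minus minimum over baseline fluorescence ratio after K+ and Tl+ stimulus; positive B-score means potentiation of KCNQ2 with more thallium influx and brighter signal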
KCNQ2 block: rat KCNQ2 potassium channel inhibitors, primary screen, cell-based, CHO-K1, FluxOR thallium flux, B-score. 20 min; active compounds read low. B-score at 10 µM. actives 1.1% (n = 310,000). AID 2156, 2009;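 active means fluorescence ratio B-score at most minus 3 library SDs, with starting brightness B-score within 2 library SDs, cut at about -5.5 in these data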
Kir21 conf inh: mouse Kir2.1 channel blockers, retest, confirmation, cell-based, FluxOR thallium flux, duplicate; actives 41% (n = 2,300); shares compounds with KCNQ2 pot; Kir2.1-expressing cells, FluxOR thallium flux fluorescence; active compounds read low; Tl flux remaining, % of negative control (active compounds read low), % at 10 µM;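 active means Primary-screen hit whose thallium flux fell at least 3 control SD below untreated wells in both duplicates, with normal baseline fluorescence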
HEK293 ctr: counter-screen for Kir2.1 inhibitors: effect in parental HEK293 cells | shares compounds with KCNQ2 pot | FluxOR thallium flux fluorescence; 0% = unstimulated blank wells | FluxOR signal as % of negative control (100 = no effect), % at 10 µM | actives 19% (n = 2,300);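 active means dye signal at least 3 control SD above or below untreated wells in both duplicates, raw fluorescence within 3, either direction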;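 further: percent is based on the flux ratio of peak minus minimum fluorescence over baseline F0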
CHO-K1 Tl ctr: nonspecific thallium flux increase in parental CHO-K1, confirmation, counter-screen for KCNQ2 potentiator project, cell-based, FluxOR thallium flux, duplicate | parental CHO-K1 cells, FluxOR thallium flux fluorescence; zero = vehicle mean+3SD, 100% = vehicle-minus-blank window | activity increase over 3SD of controls, % at 10 µM | actives 43% (n = 1,200) | shares compounds with KCNQ2 pot;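 active means signal rise of at least 3 SD above the untreated control mean, in both duplicate wells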;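 further: counter screen of KCNQ2 potentiator hits so any rise reflects channel-independent effects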
KCNQ1 sel pot: human KCNQ1 channel potentiation off-target, confirmation, selectivity assay for KCNQ2 potentiator project, cell-based, CHO, FluxOR thallium flux; shares compounds with KCNQ2 pot; CHO KCNQ1 stable, FluxOR thallium flux fluorescence; beyond 3SD, as % of vehicle-control signal; activation over 3SD threshold, % at 10 µM; actives 28% (n = 1,200);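 active means fluorescence ratio rise of at least 3 SD of vehicle wells above their mean, in both replicate wells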
Target sequence (P51787 whole entry, looked up): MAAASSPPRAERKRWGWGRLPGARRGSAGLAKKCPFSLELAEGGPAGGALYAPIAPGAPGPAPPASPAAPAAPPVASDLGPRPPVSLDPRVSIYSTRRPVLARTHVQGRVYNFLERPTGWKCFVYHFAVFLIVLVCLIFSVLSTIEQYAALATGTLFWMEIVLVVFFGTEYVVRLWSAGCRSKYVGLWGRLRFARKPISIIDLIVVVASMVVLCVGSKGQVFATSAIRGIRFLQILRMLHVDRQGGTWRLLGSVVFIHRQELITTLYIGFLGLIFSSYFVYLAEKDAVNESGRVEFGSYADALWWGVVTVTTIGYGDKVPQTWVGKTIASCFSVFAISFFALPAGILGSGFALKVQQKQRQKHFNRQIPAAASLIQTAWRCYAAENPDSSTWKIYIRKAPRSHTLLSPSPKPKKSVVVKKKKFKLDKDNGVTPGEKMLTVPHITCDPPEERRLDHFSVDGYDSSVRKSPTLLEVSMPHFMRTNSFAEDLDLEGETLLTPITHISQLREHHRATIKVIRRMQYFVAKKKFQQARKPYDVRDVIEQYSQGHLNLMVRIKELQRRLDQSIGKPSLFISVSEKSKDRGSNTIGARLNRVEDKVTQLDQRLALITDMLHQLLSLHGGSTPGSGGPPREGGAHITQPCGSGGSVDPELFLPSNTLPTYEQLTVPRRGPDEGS
KCNQ2 pot conf: rat KCNQ2 channel potentiators, confirmation, cell-based, CHO, FluxOR thallium flux, duplicate; shares compounds with KCNQ2 pot; CHO-KCNQ2 cells, FluxOR thallium flux fluorescence; potentiation, less the hit threshold, % at 10 µM; actives 68% (n = 1,200);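 active means fluorescence ratio rising 3 SD or more over the vehicle control mean in both replicates, plus primary screen hit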;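 further: peak minus minimum thallium fluorescence divided by baseline after K/Tl stimulus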
Kir21 spec: mouse Kir2.1 channel activation off-target, confirmation, selectivity assay for KCNQ2 potentiator project, cell-based, HEK293, FluxOR thallium flux; shares compounds with KCNQ2 pot; AID 2345, 2010; activity over 3SD threshold, % at 10 µM; HEK293 Kir2.1, FluxOR thallium flux fluorescence; actives 2% (n = 1,200);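 active means fluorescence ratio rise of at least 3 SD above the vehicle-control mean, seen in both replicates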
KCNQ2 W236L pot: potentiators of retigabine-insensitive KCNQ2 W236L, mechanism study for KCNQ2 potentiator project, cell-based, rat KCNQ2 W236L, CHO, automated patch clamp; AID 2558, 2010; actives 10% (n = 940); current increase over 3SD of negative controls (%), active compounds read high, % at 25 µM; automated patch clamp current; shares compounds with KCNQ2 pot;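 active means current increase at least 3 SD of the untreated controls above them in both duplicate recordings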
Each line names hits and unclear results; the compound was inactive in the other large screens (follow-up assays come after a bar, where shown).

CC1CCN(C(=O)Cn2c3ccc(F)cc3c3nc4n(c(=O)c32)CCCS4)CC1	none
CCN(c1cccc(C)c1)S(=O)(=O)c1ccc(-c2cc(C)no2)s1	none (no result: KCNQ2 pot)
CN(Cc1ccsc1)C(=O)CCc1nnc(CCCc2ccccc2)o1	none (no result: KCNQ2 pot)
CCC(OC(=O)CNS(=O)(=O)c1ccccc1)C(=O)c1ccccc1 (centres undefined)	none (no result: KCNQ2 pot)
COc1ccc(/C=C2\SC(=N)N(c3nccs3)C2=O)cc1OC	none
O=C(c1ccco1)N1CCCC(N2CCN(c3cccc(C(F)(F)F)c3)CC2)C1 (centres undefined)	none
Cc1cc(Cl)ccc1NC(=O)CSc1nnc(-c2ccncc2)n1Cc1ccco1	none
OCc1cccc(Nc2ncnc3sc4c(c23)CCCCC4)c1	none
Cc1cccc(C)c1OCC(=O)N(Cc1ccc(Cl)cc1)C1CCS(=O)(=O)C1 (centres undefined)	none (no result: KCNQ2 pot)
O=S1(=O)CCS(=O)(=O)C1c1ccccc1	none
O=C(CC(c1ccccc1)c1cc(Br)ccc1O)NCc1ccco1 (centres undefined)	KCNQ2 pot 18.3 | CHO-K1 Tl ctr inactive | KCNQ1 sel pot inactive | KCNQ2 pot conf 66.8 | Kir21 spec inactive | KCNQ2 W236L pot inactive
Cc1cc(Oc2ccccc2)nc(SCC(=O)Nc2ccc(Cl)c(Cl)c2)n1	KCNQ2 pot 5.5 | Kir21 conf inh inactive | HEK293 ctr inactive | CHO-K1 Tl ctr inactive | KCNQ1 sel pot inactive | KCNQ2 pot conf 6.8 | Kir21 spec inactive | KCNQ2 W236L pot inactive
CC(C)C[C@H](N)c1nnc(S(=O)(=O)Cc2cccc(F)c2)o1	none (no result: KCNQ2 pot) | Kir21 conf inh 72.5% | HEK293 ctr inactive
CN(c1ccccc1)c1ccc(/C=C/[N+](=O)[O-])cc1	none (no result: KCNQ2 pot) | Kir21 conf inh inactive | HEK293 ctr inactive
COc1ccc(CNC(=O)CN(C)S(=O)(=O)c2ccc(Cl)cc2)cc1	none (no result: KCNQ2 pot)
CN1CCN(c2ccccc2NC(=O)c2ccc(-c3ccccc3[N+](=O)[O-])o2)CC1	none (no result: KCNQ2 pot)
Cc1ccc(NC(=O)C(OC(=O)c2ccccc2Cl)c2ccccc2)cc1Cl (centres undefined)	none (no result: KCNQ2 pot)
O=C(Nc1nc(-c2ccccc2)c(-c2ccccc2)o1)c1ccc(F)cc1	none | Kir21 conf inh inactive | HEK293 ctr 150.0%
Cc1ccc2c(c1)/C(=C/c1ccc(F)cc1)C(=O)N2	none
CCOC(=O)C1=C(C)Nc2nc3ccccc3n2C1c1ccc(O)cc1 (centres undefined)	none
CCOc1ccc(CNc2nc3ccccc3n2CCN2CCOCC2)cc1	none (no result: KCNQ2 pot)
Cc1ccc(N(Cc2cc(=O)[nH]c3ccccc23)C(=O)CCl)c(C)c1	none
COc1ccc(C(=O)CCC(=O)N2CCN(c3ccc(C)cc3)C(C)C2)cc1 (centres undefined)	none
O=C(NC(=S)N1CCCCCC1)c1ccc(Cl)cc1Cl	KCNQ2 pot 9.1 | Kir21 conf inh inactive | HEK293 ctr 238% | CHO-K1 Tl ctr 27 | KCNQ1 sel pot 6.1 | KCNQ2 pot conf 12 | Kir21 spec inactive | KCNQ2 W236L pot inactive
Cc1ccc(S(=O)(=O)NCC(=O)Nc2cccc([N+](=O)[O-])c2)cc1	none
COc1ccc(S(=O)(=O)n2ccc(-c3ccc4c(c3)CCC(C)(C)O4)n2)cc1	KCNQ2 pot 8.24 | Kir21 conf inh inactive | HEK293 ctr inactive | CHO-K1 Tl ctr 3.8 | KCNQ1 sel pot inactive | KCNQ2 pot conf inactive | Kir21 spec inactive
CCOC(=O)c1c(NC(C)=O)sc2c(OCC(O)CNC(C)(C)C)c(Br)ccc12 (centres undefined)	none (no result: KCNQ2 pot) | Kir21 conf inh inactive | HEK293 ctr inactive
COC(=O)C1=C(C)N(Cc2ccccc2)C(=NCCc2cccnc2)N[C@H]1c1ccccc1	none | Kir21 conf inh inactive | HEK293 ctr inactive
Cn1c(SCC(=O)Nc2ccc3c(c2)OCCO3)nnc1-c1ccncc1	none
C=CCc1ccc(OCCN2CCc3ccccc3C2)c(OC)c1	none | Kir21 conf inh 20.0% | HEK293 ctr inactive
O=c1[nH]cc(N=Cc2cc(Cl)cc(Cl)c2O)c(=O)[nH]1	KCNQ2 pot 8.31 | Kir21 conf inh inactive | HEK293 ctr inactive | CHO-K1 Tl ctr 15.0 | KCNQ1 sel pot 18.0 | KCNQ2 pot conf 23.7 | Kir21 spec inactive | KCNQ2 W236L pot inactive
O=C(CNC1CCCCC1)Nc1ccc(Cl)cc1	none
Cc1ccc(S(=O)(=O)CCC(=O)c2cccc([N+](=O)[O-])c2)cc1	KCNQ2 block -12.9 | Kir21 conf inh 51.0% | HEK293 ctr 58.0%
Cc1sc2nc(C(C)C)nc(SCC(=O)N3CCOCC3)c2c1C	KCNQ2 pot 12.2 | Kir21 conf inh inactive | HEK293 ctr inactive | CHO-K1 Tl ctr 5.3 | KCNQ1 sel pot inactive | KCNQ2 pot conf 34.3 | Kir21 spec inactive | KCNQ2 W236L pot inactive
O=C(/C=C/c1ccccc1Cl)c1ccc(O)cc1	none (no result: KCNQ2 pot)
CCOC(=O)c1cc(C)sc1N1C(=O)C2C3C=CC(C3)C2C1=O (centres undefined)	none
O=C(NNS(=O)(=O)c1ccccc1)Nc1ccc(F)cc1	none (no result: KCNQ2 pot)
Cc1ccc(/C=C/C(=O)O)cc1S(=O)(=O)N1CCCCC1	none
COc1ccccc1C(CNC(=O)C(C)Oc1ccc(Br)cc1)N1CCCC1 (centres undefined)	none | Kir21 conf inh inactive | HEK293 ctr inactive
COc1ccccc1CNCc1cccc(Oc2ccccc2)c1	none | Kir21 conf inh inactive | HEK293 ctr inactive
CCC(=NCc1ccco1)c1c(C(F)(F)F)[nH]n(-c2nc3ccccc3s2)c1=O	KCNQ2 pot 7.8 | Kir21 conf inh inactive | HEK293 ctr inactive | CHO-K1 Tl ctr inactive | KCNQ1 sel pot inactive | KCNQ2 pot conf inactive | Kir21 spec inactive
O=C(OC(C(=O)Nc1cc(Cl)cc(Cl)c1)c1ccccc1)C1=COCCO1 (centres undefined)	none (no result: KCNQ2 pot)
CC1(C)Cc2[nH]c3ccccc3c2C(C)(C)N1	none
COc1ccc(/C=N/n2nnnc2N)c(OC)c1	none
